# Laboratory results taken from PubChem BioAssay AID1159580 (chemical genetic matrix, 2015).
# “And” between values parts separate entries of the source, which are not always exact repeats. Equal values may be shown once. Out of some 5,500 compounds screened, about 2,000 (36%) were called active. Not shown: some 18% with an inconclusive outcome. Cut-off read from the data, not from the text of the source: active = normalized growth mostly below about 0.91 (no sharp cut-off); inconclusive = no clear call, values can overlap the other calls; inactive = mostly above about 0.92. The list shows a part of the results. The source holds several records for some structures; these can differ, active in one and inactive in another.
# Experiment: chemical genetic growth profiling, strain panel (AID 1159580);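 note: tested at 20 µM; growth read once vehicle control cultures reached saturation at 30 °C; 1 = growth at the plate median or of vehicle wells; lower values mean less growth of the strain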
# Settings: S. cerevisiae deletion strains, growth OD
smiles,measurement,setting,value
C=CCCCCCCCCC(=O)O,normalized growth,"locus YAL021C, strain ccr4, stronger effect = lower value",0.996 (inactive) and 1 (inactive)
same,normalized growth,"locus YAL026C, strain drs2, stronger effect = lower value",0.984 (inactive) and 0.932 (inactive)
same,normalized growth,"locus YAL030W, strain snc1, stronger effect = lower value",0.973 (inactive) and 0.992 (inactive)
same,normalized growth,"locus YBL061C, strain skt5, stronger effect = lower value",0.968 (inactive) and 1 (inactive)
same,normalized growth,"locus YBR009C, strain hhf1, stronger effect = lower value",0.977 (inactive) and 0.983 (inactive)
same,normalized growth,"locus YBR023C, strain chs3, stronger effect = lower value",0.977 (inactive) and 0.985 (inactive)
same,normalized growth,"locus YBR171W, strain sec66, stronger effect = lower value",0.983 (inactive) and 0.976 (inactive)
same,normalized growth,"locus YBR231C, strain swc5, stronger effect = lower value",0.989 (inactive) and 1.01 (inactive)
same,normalized growth,"locus YBR279W, strain paf1, stronger effect = lower value",0.975 (inactive) and 0.985 (inactive)
same,normalized growth,"locus YCL011C, strain gbp2, stronger effect = lower value",0.978 (inactive) and 0.989 (inactive)
same,normalized growth,"locus YCL016C, strain dcc1, stronger effect = lower value",0.988 (inactive) and 0.992 (inactive)
same,normalized growth,"locus YCL061C, strain MRC1, stronger effect = lower value",0.99 (inactive) and 0.991 (inactive)
same,normalized growth,"locus YCL069W, strain vba3, stronger effect = lower value",0.989 (inactive) and 0.991 (inactive)
same,normalized growth,"locus YCR088W, strain abp1, stronger effect = lower value",0.978 (inactive) and 1 (inactive)
same,normalized growth,"locus YDL005C, strain med2, stronger effect = lower value",0.962 (inactive) and 1 (inactive)
same,normalized growth,"locus YDL040C, strain nat1, stronger effect = lower value",0.974 (inactive) and 0.994 (inactive)
same,normalized growth,"locus YDR001C, strain nth1, stronger effect = lower value",0.978 (inactive) and 1 (inactive)
same,normalized growth,"locus YDR069C, strain doa4, stronger effect = lower value",0.984 (inactive) and 0.997 (inactive)
same,normalized growth,"locus YDR137W, strain rgp1, stronger effect = lower value",0.988 (inactive) and 0.986 (inactive)
same,normalized growth,"locus YDR159W, strain sac3, stronger effect = lower value",1 (inactive) and 1.06 (inactive)
same,normalized growth,"locus YDR195W, strain ref2",1 (inactive) and 1.09 (inactive)
same,normalized growth,"locus YDR297W, strain sur2, stronger effect = lower value",0.978 (inactive) and 0.998 (inactive)
same,normalized growth,"locus YDR334W, strain swr1, stronger effect = lower value",0.988 (inactive) and 0.976 (inactive)
same,normalized growth,"locus YDR335W, strain msn5, stronger effect = lower value",0.981 (inactive) and 0.965 (inactive)
same,normalized growth,"locus YDR392W, strain spt3, stronger effect = lower value",0.898 (inactive) and 0.647 (active)
same,normalized growth,"locus YEL003W, strain gim4, stronger effect = lower value",0.984 (inactive) and 0.981 (inactive)
same,normalized growth,"locus YEL037C, strain rad23, stronger effect = lower value",0.969 (inactive) and 0.972 (inactive)
same,normalized growth,"locus YEL061C, strain CIN8 (second series), stronger effect = lower value",0.982 (inactive) and 0.992 (inactive)
same,normalized growth,"locus YER015W, strain faa2, stronger effect = lower value",0.985 (inactive) and 0.992 (inactive)
same,normalized growth,"locus YER016W, strain bim1, stronger effect = lower value",0.978 (inactive) and 0.985 (inactive)
same,normalized growth,"locus YER111C, strain swi4, stronger effect = lower value",0.981 (inactive) and 1 (inactive)
same,normalized growth,"locus YER155C, strain BEM2 (second series), stronger effect = lower value",0.977 (inactive) and 0.947 (inactive)
same,normalized growth,"locus YFR010W, strain ubp6, stronger effect = lower value",1.02 (inactive) and 0.951 (inactive)
same,normalized growth,"locus YGL167C, strain pmr1, stronger effect = lower value",0.961 (inactive) and 0.995 (inactive)
same,normalized growth,"locus YGL173C, strain kem1, stronger effect = lower value",0.984 (inactive) and 0.975 (inactive)
same,normalized growth,"locus YGL227W, strain vid30, stronger effect = lower value",0.97 (inactive) and 1 (inactive)
same,normalized growth,"locus YGL240W, strain doc1, stronger effect = lower value",0.976 (inactive) and 0.911 (inactive)
same,normalized growth,"locus YGL253W, strain hxk2, stronger effect = lower value",0.983 (inactive) and 0.978 (inactive)
same,normalized growth,"locus YHR013C, strain ard1, stronger effect = lower value",1.21 [resistant] (active) and 0.965 (inactive)
same,normalized growth,"locus YHR027C, strain rpn1, stronger effect = lower value",0.981 (inactive) and 0.971 (inactive)
same,normalized growth,"locus YHR030C, strain SLT2, stronger effect = lower value",0.948 (inactive) and 0.105 (active)
same,normalized growth,"locus YHR079C, strain IRE1, stronger effect = lower value",0.979 (inactive) and 0.111 (active)
same,normalized growth,"locus YHR142W, strain chs7, stronger effect = lower value",1.01 (inactive) and 0.926 (inactive)
same,normalized growth,"locus YJL092W, strain hpr5, stronger effect = lower value",0.979 (inactive) and 0.99 (inactive)
same,normalized growth,"locus YJL095W, strain BCK1 (second series), stronger effect = lower value",0.98 (inactive) and 0.996 (inactive)
same,normalized growth,"locus YJL095W, strain BCK1, stronger effect = lower value",0.974 (inactive) and 0.136 (active)
same,normalized growth,"locus YJL115W, strain asf1, stronger effect = lower value",0.974 (inactive) and 0.969 (inactive)
same,normalized growth,"locus YJL129C, strain trk1, stronger effect = lower value",0.984 (inactive) and 0.778 (active)
same,normalized growth,"locus YJL154C, strain vps35, stronger effect = lower value",0.978 (inactive) and 0.995 (inactive)
same,normalized growth,"locus YJL164C, strain tpk1, stronger effect = lower value",0.973 (inactive) and 0.929 (inactive)
same,normalized growth,"locus YJL166W, strain qcr8, stronger effect = lower value",0.993 (inactive) and 0.959 (inactive)
same,normalized growth,"locus YJL187C, strain SWE1, stronger effect = lower value",0.979 (inactive) and 0.99 (inactive)
same,normalized growth,"locus YJR066W, strain TOR1, stronger effect = lower value",0.928 (inactive) and 0.0525 (active)
same,normalized growth,"locus YKL160W, strain elf1, stronger effect = lower value",0.997 (inactive) and 0.97 (inactive)
same,normalized growth,"locus YKR026C, strain gcn3, stronger effect = lower value",0.951 (inactive) and 0.98 (inactive)
same,normalized growth,"locus YKR091W, strain srl3, stronger effect = lower value",0.986 (inactive) and 0.997 (inactive)
same,normalized growth,"locus YLL001W, strain dnm1, stronger effect = lower value",0.978 (inactive) and 0.993 (inactive)
same,normalized growth,"locus YLL026W, stronger effect = lower value",0.975 (inactive) and 0.996 (inactive)
same,normalized growth,"locus YLL041C, strain sdh2, stronger effect = lower value",0.992 (inactive) and 0.988 (inactive)
same,normalized growth,"locus YLR027C, strain aat2, stronger effect = lower value",0.987 (inactive) and 0.983 (inactive)
same,normalized growth,"locus YLR113W, strain HOG1, stronger effect = lower value",1.1 (inactive) and 0.156 (active)
same,normalized growth,"locus YLR221C, strain rsa3, stronger effect = lower value",0.984 (inactive) and 0.937 (inactive)
same,normalized growth,"locus YLR258W, strain gsy2, stronger effect = lower value",0.981 (inactive) and 1.01 (inactive)
same,normalized growth,"locus YLR262C, strain YPT6 (second series), stronger effect = lower value",0.978 (inactive) and 0.977 (inactive)
same,normalized growth,"locus YLR320W, strain mms22, stronger effect = lower value",0.998 (inactive) and 0.925 (inactive)
same,normalized growth,"locus YLR342W, strain FKS1, stronger effect = lower value",0.98 (inactive) and 0.989 (inactive)
same,normalized growth,"locus YLR357W, strain rsc2, stronger effect = lower value",0.948 (inactive) and 0.927 (inactive)
same,normalized growth,"locus YLR370C, strain arc18, stronger effect = lower value",0.987 (inactive) and 1 (inactive)
same,normalized growth,"locus YLR384C, strain iki3, stronger effect = lower value",0.968 (inactive) and 0.985 (inactive)
same,normalized growth,"locus YML120C, strain ndi1, stronger effect = lower value",0.997 (inactive) and 0.931 (inactive)
same,normalized growth,"locus YMR058W, strain fet3, stronger effect = lower value",0.981 (inactive) and 0.952 (inactive)
same,normalized growth,"locus YMR125W, strain sto1, stronger effect = lower value",0.938 (inactive) and 0.956 (inactive)
same,normalized growth,"locus YMR129W, stronger effect = lower value",0.993 (inactive) and 0.997 (inactive)
same,normalized growth,"locus YMR205C, strain PFK2, stronger effect = lower value",0.966 (inactive) and 1.04 (inactive)
same,normalized growth,"locus YMR231W, strain pep5, stronger effect = lower value",0.97 (inactive) and 0.951 (inactive)
same,normalized growth,"locus YNL071W, strain lat1, stronger effect = lower value",0.982 (inactive) and 0.953 (inactive)
same,normalized growth,"locus YNL183C, strain NPR1, stronger effect = lower value",0.933 (inactive) and 0.0268 (active)
same,normalized growth,"locus YNL209W, strain ssb2, stronger effect = lower value",0.979 (inactive) and 0.984 (inactive)
same,normalized growth,"locus YNL248C, strain rpa49, stronger effect = lower value",1.01 (inactive) and 0.852 (active)
same,normalized growth,"locus YNL322C, strain KRE1 (second series), stronger effect = lower value",0.981 (inactive) and 0.991 (inactive)
same,normalized growth,"locus YNR049C, strain mso1, stronger effect = lower value",0.979 (inactive) and 0.992 (inactive)
same,normalized growth,"locus YOR001W, strain rrp6, stronger effect = lower value",0.987 (inactive) and 0.93 (inactive)
same,normalized growth,"locus YOR070C, strain gyp1, stronger effect = lower value",0.974 (inactive) and 0.975 (inactive)
same,normalized growth,"locus YOR080W, strain dia2, stronger effect = lower value",0.965 (inactive) and 0.987 (inactive)
same,normalized growth,"locus YOR083W, strain WHI5, stronger effect = lower value",1.01 (inactive) and 0.909 (inactive)
same,normalized growth,"locus YOR106W, strain vam3, stronger effect = lower value",1.01 (inactive) and 0.925 (inactive)
same,normalized growth,"locus YOR231W, strain MKK1, stronger effect = lower value",0.953 (inactive) and 0.105 (active)
same,normalized growth,"locus YOR265W, strain rbl2, stronger effect = lower value",0.981 (inactive) and 0.986 (inactive)
same,normalized growth,"locus YOR270C, strain vph1, stronger effect = lower value",1.01 (inactive) and 0.771 (active)
same,normalized growth,"locus YOR290C, strain snf2, stronger effect = lower value",0.992 (inactive) and 0.916 (inactive)
same,normalized growth,"locus YPL051W, strain arl3, stronger effect = lower value",0.986 (inactive) and 0.967 (inactive)
same,normalized growth,"locus YPL078C, strain atp4, stronger effect = lower value",0.982 (inactive) and 0.88 (active)
same,normalized growth,"locus YPL106C, strain sse1, stronger effect = lower value",0.988 (inactive) and 1.04 (inactive)
same,normalized growth,"locus YPL240C, strain hsp82, stronger effect = lower value",0.986 (inactive) and 1 (inactive)
same,normalized growth,"locus YPL256C, strain CLN2, stronger effect = lower value",1.01 (inactive) and 0.114 (active)
